{"source": "PubChem BioAssay (NCATS)", "note": "Inconclusive results are not listed. Active and inactive are the calls of the source. The call rests on the fitted dose curve; in most records, active means well fitted cell-killing curve with a large enough effect; inconclusive means small, poorly fitted or top-dose-only effect; inactive means no such curve, though single readings can be large or run the other way. On the % scale 0 is the no-effect control and ±100 the full control effect; potency means the concentration at half of the fitted maximal effect."}
{"experiment": "qHTS of pediatric cancer cell lines to identify multiple opportunities for drug repurposing: Confirmatory screen for TC32 cells (AID 1347118);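 further: cells exposed to compound for 48 h before the read; nearly all actives have a fitted effect of over 65% in size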", "details": "TC32 Ewing sarcoma cells viability qHTS; series mostly up to 45.9 µM; activity change, negative = cytotoxicity: at the top concentration", "text": "Drug repurposing or repositioning has been offered as a strategy for drug development in oncology programs. This approach has special potential for childhood cancers and other rare or orphan diseases, where the expected return on new drug development has been a disincentive to pharmaceuticals.\nIn this project we exploit the poly-pharmacology of drugs to discover new indications via phenotypic screening of a panel of 19 well-characterized cell lines derived from solid tumors seen in children and adolescents. The goal is to identify approved drugs with previously unrecognized anticancer properties that has the potential to reveal new mechanisms and biological processes involved in carcinogenesis or drug resistance. We employed a titration-based paradigm (quantitative high-throughput screening or qHTS), where all compounds were tested at multiple concentrations for their effect on cell viability. Concentration-response curves (CRCs) were derived directly from the primary screen, and both potency and efficacy values were used to identify compounds with robust bioactivity profiles. We screened the NIH Chemical Genomics Center (NCGC) Pharmaceutical Collection (NPC) and Mechanism Interrogation Plate (MIPE) small molecule collections of approved and investigational compounds against these cell lines; and measured metabolically active cells after 48 hours of compound treatment as a proxy for cell viability.\nAssay Submitter: Nathalia J. Martinez, National Center for Advancing Translational Sciences, National Institutes of Health, Rockville, MD, USA; email: natalia.martinez@nih.gov\n[1] Shen, M et al. Quantitative high-throughput phenotypic screening of pediatric cancer cell lines identifies multiple opportunities for drug repurposing. Oncotarget 2017 Dec 19;9(4):4758-4772. PMID 29435139.\nThe cells were obtained from University of North Carolina (UNC), Pediatric Preclinical Testing Program (PPT), and Coriell Institute (CI).\nqHTS cell viability assay:\nCells were assayed in growth media at a density of 500-1,000 cells/well. Five microliters of cells were dispensed into 1,536-well, white, solid-bottom, TC-treated plates (Greiner Bio One) using a multidrop dispenser and incubated at 37 degrees C, 5% CO2, under a humidified atmosphere for 5 hours. Twenty-three nanoliters of compounds and controls (neutral control DMSO or positive control bortezomib at final concentration of 2.3 uM) were subsequently transferred by Kalypsys pintool. For primary screens, the MIPE collection was tested at 11-point dilutions (final concentrations range from 0.78 nM to 46 µM) and the NPC collection at 8-point dilutions (final concentrations range from 0.59 nM to 46 µM). Compounds tested in follow-up screens were assayed at 11-point dilutions. Cells were incubated for 48 hours, followed by addition of 3 uL of CellTiter-Glo (Promega). After a 15min incubation at room temperature, samples were analyzed for luminescence intensity using a ViewLux High-throughput CCD imager equipped with clear filters."}
{"smiles": "CC[C@@]1(O)C(=O)OCc2c1cc1n(c2=O)Cc2cc3c(CN(C)C)c(O)ccc3nc2-1", "Potency": "0.0585 µM (active)"}
{"smiles": "CC(COc1ccccc1)N(CCCl)Cc1ccccc1", "note": "(configuration not stated)", "Potency": "7.37 µM (active)"}
{"smiles": "O=C(Nc1ccc([N+](=O)[O-])cc1Cl)c1cc(Cl)ccc1O", "Potency": "2.04 µM (active)"}
{"smiles": "O=C(c1ccc(OCCN2CCCCC2)cc1)c1c(-c2ccc(O)cc2)sc2cc(O)ccc12", "Potency": "16.5 µM (active)"}
{"smiles": "NC(=O)NO", "Potency": "20.8 µM (active)"}
{"smiles": "CC(CCc1ccc(O)cc1)NCCc1ccc(O)c(O)c1", "note": "(configuration not stated)", "Potency": "20.8 µM (active)"}
{"smiles": "NC12CC3CC(CC(C3)C1)C2", "activity change, negative = cytotoxicity": "-6.55% (inactive)"}
{"smiles": "CCCCc1oc2ccccc2c1C(=O)c1cc(I)c(OCCN(CC)CC)c(I)c1", "Potency": "28.2 µM (active)"}
{"smiles": "Clc1ccc(C(c2ccccc2Cl)C(Cl)Cl)cc1", "note": "(configuration not stated)", "activity change, negative = cytotoxicity": "-27.2% (inactive)"}
{"smiles": "CN(C)CCCN1c2ccccc2CCc2ccc(Cl)cc21", "activity change, negative = cytotoxicity": "-20% (inactive)"}
{"smiles": "COC(=O)Nc1nc2ccc(C(=O)c3cccs3)cc2[nH]1", "Potency": "0.131 µM (active)"}
{"smiles": "COc1cc2c(c(OC)c1OC)-c1ccc(OC)c(=O)cc1[C@@H](NC(C)=O)CC2", "Potency": "0.0355 µM (active)"}
{"smiles": "CC#C[C@]1(O)CC[C@H]2[C@@H]3CCC4=CC(=O)CCC4=C3[C@@H](c3ccc(N(C)C)cc3)C[C@@]21C", "Potency": "18.5 µM (active)"}
{"smiles": "CC(C)Cc1ccc(C(C)C(=O)O)cc1", "note": "(configuration not stated)", "Potency": "3.69 µM (active)"}
{"smiles": "CN(Cc1cnc2nc(N)nc(N)c2n1)c1ccc(C(=O)N[C@@H](CCC(=O)O)C(=O)O)cc1", "Potency": "0.0369 µM (active)"}
{"smiles": "O=C1c2c(O)ccc(O)c2C(=O)c2c(NCCNCCO)ccc(NCCNCCO)c21", "Potency": "0.131 µM (active)"}
{"smiles": "Clc1ccc2nsnc2c1NC1=NCCN1", "activity change, negative = cytotoxicity": "-27.5% (inactive)"}
